Screens from PubChem.
TRPV1 ag = human TRPV1 agonism | Q8NER1 | TRPV1-expressing cells, Fluo-8 calcium influx, agonist mode | activation, % at 8.33 µM | actives 0.19% (n = 320,000); in the data active means activation above about 80%; inconclusive means between about 30% and that limit; further: 0% is about no effect
Target sequence (Q8NER1 whole entry, looked up): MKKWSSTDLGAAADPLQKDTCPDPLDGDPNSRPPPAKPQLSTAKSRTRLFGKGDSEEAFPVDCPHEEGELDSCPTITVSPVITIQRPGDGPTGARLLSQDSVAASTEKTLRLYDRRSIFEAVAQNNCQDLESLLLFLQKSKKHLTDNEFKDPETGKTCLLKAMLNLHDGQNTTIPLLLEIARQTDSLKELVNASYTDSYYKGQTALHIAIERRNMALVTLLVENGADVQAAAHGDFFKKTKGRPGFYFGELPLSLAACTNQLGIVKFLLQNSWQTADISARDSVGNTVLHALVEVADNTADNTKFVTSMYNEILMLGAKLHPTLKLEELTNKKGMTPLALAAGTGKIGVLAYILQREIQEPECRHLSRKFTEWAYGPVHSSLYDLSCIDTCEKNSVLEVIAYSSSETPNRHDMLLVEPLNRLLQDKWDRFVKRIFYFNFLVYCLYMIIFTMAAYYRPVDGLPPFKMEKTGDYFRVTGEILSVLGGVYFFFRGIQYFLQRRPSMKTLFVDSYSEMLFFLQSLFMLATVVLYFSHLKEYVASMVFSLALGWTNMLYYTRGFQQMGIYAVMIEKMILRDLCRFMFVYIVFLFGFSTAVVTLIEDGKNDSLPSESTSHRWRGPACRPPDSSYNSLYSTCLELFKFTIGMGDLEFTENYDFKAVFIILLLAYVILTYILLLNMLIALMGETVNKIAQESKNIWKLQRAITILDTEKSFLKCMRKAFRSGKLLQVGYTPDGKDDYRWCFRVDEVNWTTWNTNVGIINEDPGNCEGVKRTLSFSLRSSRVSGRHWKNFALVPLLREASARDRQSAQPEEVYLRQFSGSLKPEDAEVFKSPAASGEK
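TRPV1-expressing cells were cultured overnight at 35.5C and loaded with Fluo-8 calcium dye for 40 to 90 min at room temperature. After a 10 s baseline, compound was added and calcium influx was read kinetically for 3 min (ex 480/em 520 nm).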
TRPV1 PAM = enhances activation of the human vanilloid receptor TRPV1 | potentiation, % at 8.33 µM | Q8NER1 | actives 0.02% (n = 320,000) | TRPV1-expressing cells, Fluo-8 calcium influx, capsaicin EC20 potentiation | AID 540277; in the data active means potentiation above about 80%; inconclusive means between about 30% and that limit; further: 0% is about no effect
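Fluo-8 calcium influx in TRPV1-expressing cells, kinetic read (ex 480/em 520 nm). Compound added and read 3 min for agonist activity, followed by capsaicin at EC20 final and 2 min further read for enhancement.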
AT treatment = potential ataxia-telangiectasia treatment | F2112 A-T fibroblasts, KAP-1 phosphorylation AlphaLISA; neocarzinostatin DNA damage 30 min before lysis | Potency, µM (highest dose often 57.5 µM), without a hit: at the top dose activation, hits mostly activators | actives 0.19% (n = 320,000); further: potency means the concentration at half of the fitted maximal effect; % of control where 0% means no effect; nearly all actives have a fitted effect of over 45% in size
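hTERT-immortalized A-T patient fibroblasts (F2112), 500 cells/well in OPTI-MEM, 1% FBS, got compounds for 60 min, then NCS for 30 min at 37C. Lysates were then assayed for phospho-KAP-1 by AlphaLISA (anti-pKAP1 donor, anti-KAP1 acceptor beads), 6 hr at 25C.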
IMPase Li cell = membrane-permeable IMPase blocker, potentiated with lithium; CHO-M1 cells, IP1 TR-FRET (IP-One), carbachol + lithium; Potency, µM (titrated, usually from 59.4 µM), for inactives: top-dose activity, negative = IMPase inhibition, hits mostly inhibitors; actives 0.35% (n = 210,000); AID 1457;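 further: IP1 builds up when IMPase is blocked and the TR-FRET signal falls; potency means the concentration at half of the fitted maximal effect; plate controls were basal vehicle for no effect and high inhibitor control for full effect; nearly all actives have a fitted effect of over 50% in size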
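CHO cells stably expressing M1 receptor (2000/well, cultured 16–30 h) treated 30 min at 37C with compound plus low lithium. Cytosolic IP1 by TR-FRET (665/620 ratio and 620 channel) after 10 min lysis; AC50 by Hill fit.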
Starred values were filed as active, the others as inactive; ? = inconclusive; · = no result given; [ ] = remark or other dose. Compounds with a hit are over-represented: about 0.55% of the library has one in this group of screens. Unless noted, the call rests on the fitted dose curve; in most records, active means well fitted curve in the direction sought with a large enough effect; inconclusive means small, poorly fitted or top-dose-only effect, or another doubt; inactive means no such curve, though single readings can be large; an effect the other way counts as inactive or inconclusive.

SMILES	TRPV1 ag	TRPV1 PAM	AT treatment	IMPase Li cell
C=CCc1ccc(OCC(O)CN2CCCCC2)c(OC)c1 (centres undefined)	4.5	-2.2	12.4%	10.2%[38.3 µM]
COC(=O)C1=C(C(=O)OC)[C@@H]2Nc3ccccc3[C@@]23C[C@@H](C(=O)OC)N(S(=O)(=O)c2ccc(Br)cc2)C3=N1	·	·	·	10.7%
O=C1C(Cl)=C(Nc2ccccc2)C(=O)c2ccccc21	5.5	-22.0	5.01µM*	35.6%
CCOc1ccc(C2C(C(=O)OC)=CN(CCOC)C=C2C(=O)OC)cc1	7.0	7.6	28.2µM*	-7.6%[38.3 µM]
CCCc1nc(SCC(=O)NC2CCCC2)c2ccccc2n1	17.3	-5.8	-1.2%	·
Cc1ccc(NC(=O)COC(=O)c2cc(=O)c3ccccc3o2)cc1F	-1.1	-16.6	0.6%	·
Cc1cc(S(=O)(=O)N2CCC(NC(=O)C34CC5CC(CC(C5)C3)C4)CC2)ccc1-n1cnnn1	80.7*	-12.0	2.9%	3.4%[38.3 µM]
CCn1c(SCC(=O)Nc2ccc(NC(=O)c3ccco3)c(OC)c2)nc2ccccc2c1=O	2.8	3.8	?	12.6µM*
CCCCCCCCCCCCC1CO1 (centres undefined)	·	·	·	7.0%
COc1c(N2CCN(C(=S)NC3CC4CCC3C4)C(C)C2)c(F)cc2c(=O)c(C(=O)O)cn(C3CC3)c12 (centres undefined)	0.3	0.4	28.2µM*	·
C[C@H]1CCCC2(CC[N+](C)(CCC[N+](C)(C)C)CC2)C1 (some centres undefined)	·	·	·	11.6%
COc1ccc(-n2c(=O)c(-c3cccs3)nc3cnc(N4CCOCC4)nc32)cc1	·	·	·	-6.0%
CN(C)CCC(=O)[C@@]1(O)CC[C@H]2[C@H]3CC=C4C[C@@H](O)CC[C@]4(C)[C@H]3CC[C@]21C	·	·	·	-5.1%
Cc1cc(NC(=O)CSc2nc(-c3ccccc3)c(C#N)c(=O)[nH]2)no1	-2.1	15.2	·	7.94µM*
Cc1ccc(-c2nc3ccccc3s2)cc1NC(=O)c1ccc2c(c1)OCO2	18.2	1.6	-0.9%	11.2µM*
CO[Si](CCCNCCC[Si](OC)(OC)OC)(OC)OC	·	·	·	-9.2%
O=C(N/N=C/c1ccc(Cl)cc1)c1n[nH]c2c1CCCC2	?	-16.1	-1.1%	·
Cc1ccc(S(=O)(=O)N(C)c2ccccc2)cc1	1.1	-3.3	4.8%	5.9%[38.3 µM]
Cc1cc(=O)c2c(O)c3c(O)cc(O)c4c5c(O)cc(O)c6c(O)c7c(=O)cc(C)c8c1c2c(c34)c(c65)c78	·	·	·	12.6µM*
O=C(N/C=N/O)C1=NOC(CNc2ncc(C(F)(F)F)cc2Cl)C1 (centres undefined)	?	-7.8	·	0.8%[38.3 µM]
C1CCCNCC1	·	·	·	7.9%
Cc1cc2nc(-c3ccc(SCC(=O)NC(C)C)nc3)[nH]c2cc1C	-1.5	10.1	-2.2%	3.1%
Clc1ccccc1Cn1nnc(-c2cccs2)n1	3.1	-11.3	9.0%	11.1%[38.3 µM]
O=C(Nc1ccccc1)N1CCCN(c2nccc(C(F)(F)F)n2)CC1	87.1*	-4.3	3.9%	·
CCOC(=O)N1C(=O)[C@@](c2ccc(Cl)cc2)(C(C)C)N1C(=O)OCC	27.8	-9.6	20µM*	·
SMILES	TRPV1 ag	TRPV1 PAM	AT treatment	IMPase Li cell
C/C=C1\C(=O)C[C@H]2[C@@H]3CCC4=CC(=O)CC[C@]4(C)[C@H]3CC[C@]12C	·	·	·	17.7%
O=C(Nc1nc(-c2cccs2)c(C(=O)C(F)(F)F)s1)c1ccco1	3.5	1.9	2.7%	10µM*
CCC(Sc1nc(-c2ccccc2)c(C#N)c(=O)[nH]1)C(=O)Nc1nnc(C)s1 (centres undefined)	12.1	0.1	-5.9%	3.16µM*
C/C(CC/C(C)=N/O)=N/O	·	·	·	-0.9%
Cc1ccc(C(=O)/C=C/C(=O)c2ccc(C)cc2)cc1	?	26.0	25.1µM*	16.5%
COc1cc2ccc(=O)oc2cc1OCC(O)C(C)(C)O (centres undefined)	-1.7	9.5	-5.4%	·
C=CC1=C2C=C(C3CC3)N(CCN3CCOCC3)C=C2C(=O)C(C)(OC(=O)c2ccco2)C1=O (centres undefined)	·	·	·	9.4%
CC(=O)c1ccc(NC(=S)Nc2cccc3cnccc23)cc1	-5.3	19.5	39.8µM*	·
COC(=O)C1(C(=O)OC)C[C@@H]2CON=C2[C@H]1c1ccccc1	·	·	·	12.5%
O=C(CCSc1nnc2ccc3ccccc3n12)Nc1ccc(F)cc1	1.5	0.5	·	11.2µM*
C#CCNC(=O)C1CCN(c2ccc(S(=O)(=O)N3CCOCC3)cc2Cl)CC1	82.1*	-11.4	-5.3%	9.1%
CCOC(=O)c1sc(NC(=O)CSc2nnnn2-c2ccc(C)cc2C)nc1C	-0.3	2.1	·	10µM*
C/C(=N\NC(=O)CCCC(=O)O)c1c(-c2ccccc2)c2cc(Cl)ccc2[nH]c1=O	10.9	-18.5	3.55µM*	·
O=C(O)CN1C(=O)/C(=C/c2ccccc2Cl)Oc2ccccc21	0.4	21.5	5.4%	·
C[C@H](Oc1ccc(Oc2cnc3ccc(Cl)cc3n2)cc1)C(=O)O	·	·	·	-5.0%
CCCCCC(=O)NC(NC(=S)N1CCOCC1)C(Cl)(Cl)Cl (centres undefined)	83.1*	-8.2	-4.5%	20.9%
Cc1ccccc1OCC(=O)Nc1ccccc1N1CCCCC1	1.2	1.2	31.6µM*	28.3%[38.3 µM]
COCCn1c(=O)c(-c2cccs2)nc2cnc(N3CCOCC3)nc21	·	·	·	11.2µM*
O=[N+]([O-])c1ccc(CSCc2ccc(Cl)cc2)cc1	·	·	·	6.4%
COc1ccc(NC2CCCN(C(=O)CCOc3ccccc3)C2)cc1 (centres undefined)	81.7*	-18.8	-2.3%	·
NNC(=O)c1[nH]c2ccc(Cl)cc2c1-c1ccccc1	6.7	2.8	-10.6%	·
CN(C)CCCNS(=O)(=O)c1ccc(N2CCC(c3ccc(Cl)cc3)=N2)cc1	1.7	-10.0	?	?
COc1ccc(NC2CCCN(C(=O)CSc3ccccc3)C2)cc1 (centres undefined)	?	1.5	-11.6%	·
COc1ccc(-c2ccc(-c3noc(C(C)C)n3)c(OC)n2)cc1	-0.4	-13.0	14.1µM*	23.2%[38.3 µM]
Cc1ccc(C(=O)C2=C(O)C(=O)N(CCCn3ccnc3)C2c2ccc(OC(C)C)cc2)o1 (centres undefined)	-1.7	-1.0	-3.8%	14.1µM*
SMILES	TRPV1 ag	TRPV1 PAM	AT treatment	IMPase Li cell
COc1ccc(Br)cc1/C=N/n1c(-c2ccccc2)n[nH]c1=S	-6.4	80.3*	0.6%	·
CCCCc1nc2c(c3c1C[C@H](C)OC3)CN(C(=O)NCCCC(=O)OCC)CC2	·	·	·	-2.5%
CCc1nc(SCC(=O)Nc2nc3c(s2)CCCC3)c2ccccc2n1	5.8	-2.8	8.2%	10µM*
CCc1nc(SCC(=O)NNC(=O)c2ccc(OC)cc2)c2ccccc2n1	-1.5	2.1	1.5%	8.91µM*
COC(=O)c1cc(NC(=O)Cc2ccc(OC)c(OC)c2)cc(C(=O)OC)c1	?	-30.8	-0.5%	3.7%[38.3 µM]
COc1ccc(Nc2ncnc3ccc(C)cc23)cc1	80.7*	16.0	0.9%	·
CN(C)CCN(c1ccccn1)c1ccccn1	·	·	·	-1.6%
COc1ccc(C(=O)NNC(=O)CSc2nc(C(C)C)nc3ccccc23)cc1	1.1	-2.3	0.1%	·
Cc1ccc(Cn2c(=N)c(C(=O)NCC3CCCO3)cc3c(=O)n4cccc(C)c4nc32)cc1 (centres undefined)	81.8*	-11.0	0.5%	·
N#Cc1c(-c2ccccc2)nc(SCC(=O)Nc2ccccc2F)[nH]c1=O	-1.7	7.0	2.1%	10µM*
CCCCCCCCC(=O)NC(NC(=S)N1CCOCC1)C(Cl)(Cl)Cl (centres undefined)	82.8*	-7.4	5.5%	5.7%
CCn1c2c(c3cc(OCC(C)C)ccc31)CCCC2=O	4.8	-1.7	31.6µM*	-0.5%
